Hits are enriched below; roughly 14% of the tested compounds scored in any of these assays.
USP30 inh: inhibitors of human USP30 deubiquitinase. purified USP30, Ub-rhodamine cleavage fluorescence. inhibition, % at 25 µM. hit rate 5.3% among 47,000. AID 1645860
USP28 inh: blocks human USP28 ubiquitin-rhodamine cleavage | hit rate 3% among 47,000 | inhibition, % at 25 µM | AID 1645857 | purified USP28, Ub-rhodamine cleavage fluorescence, 30 min
USP8 inh: inhibitors of human USP8 deubiquitinase. P40818. inhibition, % at 20 µM. purified USP8, Ub-rhodamine cleavage fluorescence, 30 min. AID 1645853. hit rate 4.2% among 47,000
USP17 inh: inhibitors of human USP17 deubiquitinase; A8MUK1; inhibition, % at 50 µM; purified USP17, Ub-rhodamine cleavage fluorescence, 3 h; hit rate 6.5% among 47,000; AID 1645855
USP10 block: inhibitors of human USP10 deubiquitinase; Q14694; purified USP10, Ub-rhodamine fluorescence, 60 min; inhibition, % at 20 µM; hit rate 1.1% among 47,000; AID 1645856
Target sequence (Q14694 whole entry, looked up): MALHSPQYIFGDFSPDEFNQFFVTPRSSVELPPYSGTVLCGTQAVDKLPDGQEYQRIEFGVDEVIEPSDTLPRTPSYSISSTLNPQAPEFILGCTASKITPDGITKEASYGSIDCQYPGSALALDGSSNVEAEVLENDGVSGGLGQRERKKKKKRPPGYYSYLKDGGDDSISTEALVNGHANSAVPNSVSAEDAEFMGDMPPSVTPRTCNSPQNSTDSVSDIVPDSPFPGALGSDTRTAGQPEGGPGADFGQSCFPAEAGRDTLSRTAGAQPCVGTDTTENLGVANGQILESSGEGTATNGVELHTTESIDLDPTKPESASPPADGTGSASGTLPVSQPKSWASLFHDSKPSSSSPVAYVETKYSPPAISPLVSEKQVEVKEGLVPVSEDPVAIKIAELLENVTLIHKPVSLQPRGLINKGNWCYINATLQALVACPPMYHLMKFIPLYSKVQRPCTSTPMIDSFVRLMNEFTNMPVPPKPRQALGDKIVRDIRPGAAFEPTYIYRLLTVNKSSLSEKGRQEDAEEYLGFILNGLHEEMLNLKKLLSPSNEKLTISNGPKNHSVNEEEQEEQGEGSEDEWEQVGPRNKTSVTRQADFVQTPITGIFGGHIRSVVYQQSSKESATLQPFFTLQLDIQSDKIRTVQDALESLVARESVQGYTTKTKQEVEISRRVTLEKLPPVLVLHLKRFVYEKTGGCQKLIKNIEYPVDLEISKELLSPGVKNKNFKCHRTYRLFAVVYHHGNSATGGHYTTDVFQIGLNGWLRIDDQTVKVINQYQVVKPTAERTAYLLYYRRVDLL
Each line names hits and unclear results; the compound was inactive in the other large screens. Cut-off read from the data, not from the text of the source: active = inhibition above about 30%; inactive = the rest.

N#Cc1cccc(C(=O)N(CCc2ccccc2)C2CCN(CCc3ccc(Cl)cc3)CC2)c1	none
CC1=C(O)C(=O)C(C2=C(O)C(=O)C(C)=C(O)C2=O)=C(O)C1=O	none
O=C(Nc1cccc(F)c1)c1ncoc1-c1ccco1	USP17 inh 54
Cc1cc(C)cc(NC(=O)c2c(C)oc3nc[nH]c(=O)c23)c1	USP17 inh 33
CCn1nccc1-c1cnc(CC2CCN(S(C)(=O)=O)CC2)cn1	none
O=C1CC(c2cccc(Cl)c2)c2c(c3ccccc3[nH]c2=O)O1 (configuration not stated)	none
CCCn1c(=O)c2cc(C(=O)Nc3ccccc3)nn2c2ccccc21	USP17 inh 31
CCOC(=O)C1=C(CN2CCN(c3ccc(F)cc3)CC2)NC(=O)NC1c1ccc(OC)cc1 (configuration not stated)	USP30 inh 34, USP17 inh 36
CC(C)CC(=O)N1CCC(c2ncncc2-c2ccnc(N)c2)C1 (configuration not stated)	none
COc1ccc(N2CCN(c3nc4c(c(=O)[nH]c(=O)n4C)n3CCSc3ncccn3)CC2)cc1	none
c1ccc(-c2nc3sc4c(NCc5ccccn5)ncnc4c3c3c2CCC3)cc1	none
Oc1ccc(-c2nc3ccc(Cl)cn3c2NC2CCCCC2)cc1	USP17 inh 67
O=C(Nc1ccc(F)cc1)c1cccc(-n2cnnn2)c1	none
Cc1nc2cc(-c3nccn3C)nn2c(N2CCC(O)(c3ccccc3F)CC2)c1C	USP17 inh 33.8
CCn1c(=O)c(C(=O)Nc2ccc(Br)c(C)c2)nc2ccccc21	USP30 inh 40
Cc1cc(C)c2c(CC(=O)Nc3nnc(C)s3)coc2c1	none
COCCNc1nnc(Cc2ccccc2)c(=O)[nH]1	none
CCOc1ccc(N2C(=O)c3ccccc3C2C(=O)NCc2ccccc2OC)cc1 (configuration not stated)	USP30 inh 51.8, USP17 inh 34.5
COc1ccc(NC(=O)c2ccco2)cc1NC(=O)c1ccc(F)cc1	none
Cc1c(-c2noc(-c3ccccn3)n2)nnn1-c1ccc(F)cc1	USP30 inh 60.5, USP17 inh 71.7
CCc1cc2c3c([nH]c2cc1S(=O)(=O)NCc1ccccc1)CCCC3=O	none
CC1=C[C@H]2N(c3ccc(C)cc31)[C@H](C(=O)C(C)(C)C)[C@@H](C(=O)c1ccccc1)[C@]21C(=O)Nc2ccccc21	USP8 inh 79.9, USP17 inh 40.8
O=c1ccc(-c2nnc3c4ccccc4c(Cc4ccccc4)nn23)n[nH]1	USP8 inh 59
COc1ccccc1CNC(=O)[C@@H]1Cc2c([nH]c3ccccc23)C2c3ccccc3C(=O)N21 (some centres not stated)	none
O=C(NC1CCC1)[C@H]1C[C@@H]2CN(Cc3ccc(F)cc3)C[C@H]1O2	none
CCOc1cccc2sc(N(Cc3cccnc3)C(=O)CCc3ccccc3)nc12	USP30 inh 80
CC(C)(C)C(=O)N1CCCC(c2cncc(N3CC4(CCCCC4)OC3=O)n2)C1 (configuration not stated)	USP30 inh 45
O=C(c1ccc2c(c1)N(Cc1ccccc1F)C(=O)c1ccccc1S2(=O)=O)N1CCN(C(=O)c2ccco2)CC1	USP17 inh 37.6
COc1cc2c(cc1OC)C(COc1cc(C)cc(C)c1)NCC2 (configuration not stated)	USP8 inh 65
Cc1ccc(NC(=O)c2cn(-c3cc(N4CCOCC4)ncn3)cn2)cc1F	none
CCOc1ccccc1C(=O)Nc1cc(N2CCCS2(=O)=O)ccc1C	USP28 inh 32
Cc1ccccc1NC(=O)Cn1c(=O)n(-c2ccc(CC(=O)NCCc3ccccc3)cc2)c(=O)c2sccc21	USP8 inh 84, USP10 block 51
COc1cc(OC)cc(C(=O)N2CCc3cc(-c4ccno4)ccc32)c1	none
Cc1ccc(Nc2nc(C(=O)NCc3ccccc3)cc3occc23)cc1	USP17 inh 32
COc1ccc(OCc2nc(-c3cc(C)nc4ccccc34)no2)cc1	none
COc1ccc(Sc2nnc(C)c3nnn(Cc4ccc(F)cc4)c23)cc1	USP17 inh 32
O=C(Nc1ccc(F)c(F)c1)c1cnc(N2CCOCC2)nc1	none
CNC(=O)c1nc(-c2ccccc2)nc2c1OCCO2	none
Cc1ccc(CN2CCCC(c3nc(-c4cccnc4)n[nH]3)C2)s1 (configuration not stated)	none
CCc1nc(CN2CCN(C3CCOCC3)CC(C(N)=O)C2)c(C)[nH]1 (configuration not stated)	none
COc1ccc(C2CCCN2Cc2nc(N)nc(Nc3ccccc3)n2)c(OC)c1 (configuration not stated)	none
CC(C)Cc1nc2sc3c(SCc4ccc(Cl)cc4)ncnc3c2c2c1COC(C)(C)C2	USP30 inh 33
COc1ccccc1CNC(=O)COc1ccccc1-c1nnc(-c2ccccc2)o1	USP30 inh 30.5
Cc1nnc(-c2coc(S(=O)(=O)N3CCN(c4ccccc4C)CC3)c2)o1	none
O=C(CCc1nc(CSc2n[nH]c(-c3ccccc3)n2)no1)Nc1ccc(F)cc1F	none
CCCc1cc(N2CCCCC2)n2nc(-c3cccnc3)nc2n1	USP30 inh 31
CC1=C(C(=O)Nc2cccnc2)C(c2cccc(OCc3ccccc3)c2)n2nnnc2N1 (configuration not stated)	USP8 inh 37
COc1ccccc1NS(=O)(=O)c1ccc2oc(Nc3ccc4c(c3)CCC4)nc2c1	USP8 inh 51
COc1ccc(-c2csc3ncnc(NCCCN4CCOCC4)c23)cc1	none
COc1ccc(OC)c(NC(=O)CSc2nc3ccccc3c3nc(C)nn23)c1	none
CCc1ccc(NC(=O)C(C)Nc2ccccc2NCCc2ccccc2)cc1 (configuration not stated)	USP8 inh 64
FC(F)(F)c1ccc(-c2nc(-c3ccc4c(c3)OCCCO4)cs2)cc1	USP30 inh 33
Cc1c(C)c(C)c2[nH]c(-c3ccc4c(c3)OCO4)nc2c1C	USP30 inh 49, USP17 inh 47
Cc1nc(-c2ccc3c(c2)OCCCO3)cs1	none
Cc1cc(NC(=O)CN2C(=O)C(=O)c3ccccc32)ccc1-n1ncnn1	USP8 inh 32
Cc1ccc(S(=O)(=O)N(CC(=O)Nc2ccc3c(c2)OCCO3)c2ccccc2F)cc1	none
OC12CCCCC1C(c1ccc(F)cc1)N(C/C=C/c1ccccc1)CC2 (configuration not stated)	none
CC(=O)NCC(=O)N1CCN(c2nc(-c3cccnc3)nc3ccccc23)CC1	none
COc1ccc(NC(=O)Cc2csc(NC(=O)c3ccco3)n2)cc1Cl	USP17 inh 49.1
O=C(Nc1ccc(Br)c(C(=O)c2ccccc2)c1)c1ccc(S(=O)(=O)N2CCc3ccccc3C2)cc1	none
COc1cc(NC(=O)CSc2ncnc3scc(-c4ccccc4)c23)c(C(=O)O)cc1OC	USP10 block 30.1
Cc1nnc(-c2coc(S(=O)(=O)N3CCN(c4ccccc4F)CC3)c2)o1	USP30 inh 39
Cc1cccc(NC(=O)C2CCN(C(=O)c3cc(-c4ccncc4)n[nH]3)CC2)c1	none

Screening data deposited in PubChem by Buhrlage Lab, Dana-Farber Cancer Institute and Novartis Institutes for BioMedical Research (Cambridge, Mass).
